Data published in PubChem BioAssay AID651636 (Sanford-Burnham Center for Chemical Genomics, 2012).
Several values for one entry are separate records, joined by “and”; a condition that tells them apart may be missing. Identical values can stand only once. Among all 360,000 compounds or so, about 3,000 (0.83%) were called active. Rule as the data show it: active = inhibition above about 38%; inactive = the rest. What follows is part of a selection rich in actives, with near analogues and random picks from the rest.

The compounds below were run against G-protein coupled receptor 183 (Homo sapiens) (UniProt P32249) (assay: EBI2 receptor antagonists, beta-arrestin recruitment, primary screen, cell-based, luminescence, 7a,25-OHC stimulation, uHTS (AID 651636;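 also: enzyme fragment complementation signal reports receptor beta-arrestin coupling in cells; 0% = agonist plus DMSO wells and 100% = wells without agonist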)). Conditions: 7a,25-OHC stimulated, at 5 µM, stronger effect = higher value.
Chain of G-protein coupled receptor 183 (Homo sapiens) (P32249 whole entry, looked up, the tested form may be a part): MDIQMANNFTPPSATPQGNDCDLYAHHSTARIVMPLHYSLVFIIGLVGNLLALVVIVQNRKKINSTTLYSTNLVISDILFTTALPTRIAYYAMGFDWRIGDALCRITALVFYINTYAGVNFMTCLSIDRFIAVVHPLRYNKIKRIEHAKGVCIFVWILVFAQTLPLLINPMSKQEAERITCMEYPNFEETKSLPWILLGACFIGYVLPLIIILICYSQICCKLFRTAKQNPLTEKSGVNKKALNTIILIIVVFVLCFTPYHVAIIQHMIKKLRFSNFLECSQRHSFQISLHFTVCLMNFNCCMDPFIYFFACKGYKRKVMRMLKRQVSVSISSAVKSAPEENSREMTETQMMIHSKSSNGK

| Compound | inhibition |
| --- | --- |
| COc1ccc(Nc2ncc(C(=O)N3CCN(c4ccccc4OC)CC3)c3ccccc23)cc1 | -13.1% (inactive) |
| COc1ccccc1C(c1nnnn1C(C)(C)C)N1CCN(Cc2ccccc2)CC1 (stereo not given) | -27.6% (inactive) |
| O=C(c1cc2ccccc2s1)N1CCN(c2ccccn2)CC1 | 60.8% (active) |
| Cc1cc(Cl)c2oc(C(=O)N3CCC(O)(c4ccccc4)CC3)c(C)c2c1 | 73.4% (active) |
| Cc1ccc([N+](=O)[O-])cc1S(=O)(=O)N1CCCN(C)CC1 | -7.92% (inactive) |
| O=C(CSc1ccccn1)N1CCN(S(=O)(=O)c2ccc(Cl)cc2)CC1 | 1.72% (inactive) |
| NC(=O)C1(N2CCCCC2)CCN(C(=O)c2ccc(C#Cc3ccccc3)o2)CC1 | -2.84% (inactive) |
| O=C(Nc1ccc2c(c1)OCO2)C1CC(c2c(F)cccc2Cl)=NO1 (stereo not given) | 0.962% (inactive) |
| CC(C)NC(=O)NNc1c(Cl)cncc1Cl | 1.07% (inactive) |
| Cc1ccc(-c2c(C)n([O-])c3c([n+]2=O)CCC3)cc1 | 0.406% (inactive) |
| O=C(NCCNc1ccc([N+](=O)[O-])cc1Cl)c1ccccc1F | -4.29% (inactive) |
| COc1ccccc1N1CCN(C(=O)Cn2nnc(-c3cccs3)n2)CC1 | -14.3% (inactive) |
| CCOc1cccc(OCCCOc2cccc3cccnc23)c1 | 4.1% (inactive) |
| Cc1ccccc1N1CC(C(=O)Nc2ccc(S(=O)(=O)N3CCCC3)cc2)CC1=O (stereo not given) | 7.48% (inactive) |
| O=C(Nc1ccc2c(c1)CCC2)c1ccc(Br)s1 | -9.47% (inactive) |
| Cc1[nH]nc(SCC(=O)NCC(C)C)c1[N+](=O)[O-] | -0.06% (inactive) |
| Cc1cc(Cl)c2oc(C(=O)NC(C)c3ccncn3)c(C)c2c1 (stereo not given) | -2.48% (inactive) |
| COc1ccc(C(=O)/C=C/c2ccc(OC3CSC3)cc2)cc1 | 60.1% (active) |
| Cc1nc2ccc(C(=O)N3CCN(c4ccccc4)CC3)cc2s1 | 65.3% (active) |
| CC(C)(C)c1cc(CN2CCN(CCC#N)CC2)cc(C(C)(C)C)c1O | 1.34% (inactive) |

| Compound | inhibition |
| --- | --- |
| CN(O)C(=S)c1ccccc1 | 43% (active) |
| OC[C@@H]1CN(C2CCCC2)C[C@H](n2cnc3c(NC4CCC4)ncnc32)O1 | -9.08% (inactive) |
| O=C(CCc1ccccc1)NNC(=O)COc1ccc(Cl)cc1 | 38.4% (active) |
| O=C(Nc1ccc2c(c1)CCC2)c1cccc(S(=O)(=O)N2CCN(c3ccc(F)cc3)CC2)c1 | -5.81% (inactive) |
| Cc1nc2ccc(S(=O)(=O)NCC(=O)O)cc2s1 | -11.4% (inactive) |
| COc1ccc(/C=C(/NC(=O)c2ccccc2)C(=O)Nc2cccc(C(=O)O)c2)cc1 | -12.6% (inactive) |
| COc1ccc(N(CC(=O)Nc2cc(OC)ccc2OC)S(=O)(=O)c2c(C)noc2C)cc1 | 65.5% (active) |
| CCOc1cc(-c2noc(CCC(=O)N3CCOCC3)n2)ccc1OC | -2.72% (inactive) |
| CCN(CC)c1ccc(/C=N/Nc2nc(C)cc(C)n2)c(O)c1 | 42.4% (active) |
| CC1CC(C)CN(CCCNC(=O)Cn2ncc3c([nH]c4ccccc43)c2=O)C1 (stereo not given) | 5.19% (inactive) |
| O=C1/C(=C\c2ccc([N+](=O)[O-])cc2)CS(=O)(=O)C/C1=C/c1ccc([N+](=O)[O-])cc1 | 50.3% (active) |
| Cc1ccc2oc(=O)c3cnn(CC(=O)N4CCN(c5ccccn5)CC4)c3c2c1 | 14.3% (inactive) |
| COc1ccc(CCNC(=O)CN(c2ccccc2)S(=O)(=O)c2ccccc2)cc1 | -2.04% (inactive) |
| Cc1cc(C)cc(N(CC(=O)NCCSCc2ccco2)S(C)(=O)=O)c1 | 3.14% (inactive) |
| Cc1nc2ccc(C(=O)N3CCSCC3)cc2s1 | -12.2% (inactive) |
| O=C(CN1CCN(S(=O)(=O)c2ccc(Cl)s2)CC1)NCc1ccc(Cl)cc1 | 15.5% (inactive) |
| COC1=CC(=O)OC(C)(c2ccccc2)C1 (stereo not given) | -4.31% (inactive) |
| COc1ccc(NC(=O)N2CCCC(C(=O)Nc3ccccc3OC)C2)cc1 (stereo not given) | 18.7% (inactive) |
| CC(C)C(=O)N1CCN(CCN=CC2=C(O)CC(c3ccco3)CC2=O)CC1 (stereo not given) | -2.69% (inactive) and -8.63% (inactive) |
| O=C(Nc1ccc(S(=O)(=O)N2CCCCC2)cc1)C1CC(=O)N(c2ccc(F)cc2)C1 (stereo not given) | 45.7% (active) |

| Compound | inhibition |
| --- | --- |
| O=c1oc2ccccc2cc1-c1cn(-c2ccccc2)c(=S)[nH]1 | -9.67% (inactive) |
| CC(C)CN1C(=O)CN(S(C)(=O)=O)CC1(C)C(=O)NCc1ccccc1 (stereo not given) | -1.75% (inactive) |
| CC1CCN(S(=O)(=O)c2ccc3[nH]c(=O)ccc3c2)CC1 | -4.98% (inactive) |
| O=C1NC(c2ccccc2)Cc2ccncc21 (stereo not given) | -15.8% (inactive) |
| CC(C)CC1(C)NC(=O)N(CC(=O)Nc2ccc3c(c2)OCCO3)C1=O (stereo not given) | 10.5% (inactive) |
| CCOC(=O)/C(=N\Nc1ccccc1Cl)N(C)C1CCS(=O)(=O)C1 (stereo not given) | 1.11% (inactive) |
| CCN1CCN(C(=O)N(Cc2ccc(Cl)cc2)S(=O)(=O)c2ccc(C)cc2)CC1 | -6.18% (inactive) |
| Cc1ccc(N2CC(C(=O)Nc3ccc(S(=O)(=O)N4CCCC4)cc3)CC2=O)cc1C (stereo not given) | 45.4% (active) |
| CCc1nc2ccc(C(=O)Nc3cc(-c4ccccc4)ccc3OC)cn2c1N(CC)CC(=O)N(C)C | 17% (inactive) |
| OCCC#Cc1ccc(N2C(c3ccsc3)=Cc3ccc(F)cc3C2c2c[nH]c3ccccc23)cc1 (stereo not given) | 10.6% (inactive) |
| CC(C)(C)C1CCC(=NNC(=O)c2ccc(Br)o2)CC1 (stereo not given) | -9.46% (inactive) |
| Cc1cnc(CN(C)C(=O)CC2C(=O)NCCN2Cc2cccc(F)c2F)[nH]1 (stereo not given) | -7.04% (inactive) |
| CCOc1ccc(C(=O)N(Cc2ccc(N(C)C)cc2)C2CCS(=O)(=O)C2)cc1 (stereo not given) | 7.56% (inactive) |
| COC(=O)[C@H](CC(C)C)NC(=O)N1CCCCC1C (stereo not given in full) | -4.31% (inactive) |
| C/C(=N/NC(=O)c1ccc(Br)o1)c1ccc(C)o1 | -2.5% (inactive) |
| COc1ccc(S(=O)(=O)N(CC(=O)NCc2ccco2)c2ccc(F)cc2)cc1 | -6.33% (inactive) |
| COc1ccc(C(=O)NC2CCN(C(=O)Nc3ccc(F)cc3)CC2)cc1 | -4.2% (inactive) |
| O=C(c1cc2ccccc2o1)N1CCN(c2cccc(C(F)(F)F)c2)CC1 | 36.7% (inactive) |
| COc1ccc(N2CCN(Cc3ccc(Br)s3)CC2)cc1 | -1.05% (inactive) |
| CCCCC(=O)N(C)c1c(CC)nc2c(OCc3ccc(S(C)(=O)=O)cc3)cccn12 | -7.39% (inactive) |
